Assay outcomes: PubChem, several laboratories
Most compounds without a hit are left out; they make up all but 2.4% or so of the library.
cardiac RTF act: cardiac RTF calcium sensitization; AID 493008; hit rate 0.24% among 340,000; P19429+P45379; activation, % at 7.2 µM; IANBD-labeled TnC RTF fluorescence at EC20 calcium; 0% EC20 calcium, 100% full calcium;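 active = activation above the mean over all tested compounds plus 3 SD, cut at about 30% in these data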;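 also: rise in fluorescence read as greater calcium sensitivity of cardiac thin filaments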
CRFBP-R2 agonist: CRF-BP/CRF-R2 complex agonism. AID 588473. hit rate 0.46% among 350,000. activation, % at 13.2 µM. HEK293 CRF-R2/CRF-BP, calcium dye fluorescence (FLIPR); percent of saturating CRF peptide response;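 active = activation of at least 50%, plus an integration ratio under a set limit after plate pattern correction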;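 also: plate controls were neutral control wells without compound for no effect and CRF at EC100 for full effect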
TMEM16A inh: mouse TMEM16A channel inhibition, primary screen. Q8BHY3. hit rate 1.2% among 310,000. HEK293 TMEM16A/YFP iodide influx fluorescence, ionomycin. AID 588511. normalized B-score (activity score, 25-100; higher = stronger inhibition) at 10 µM;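 active = ratio plate-corrected score three or more library SD toward inhibition, starting fluorescence score within five deviations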;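 also: score derived from kinetic fluorescence span divided by baseline fluorescence per well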
ANO1 activ: mouse TMEM16A channel activation, primary screen; Q8BHY3; hit rate 0.3% among 340,000; HEK293 TMEM16A/YFP-H148Q/I152L, iodide quench fluorescence; stronger effect = lower value; B-score at 10 µM;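 active = fluorescence-ratio B-score plate-corrected deviation score at least 3 library SD below zero, with starting fluorescence score within 5 deviations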;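 also: channel opened by trigger with iodide after compound preincubation; score built on the fluorescence ratio of max minus min over baseline; more negative score means more quench and so TMEM16A activation or potentiation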
Cardiac RTF inh: cardiac RTF calcium desensitization. P19429+P45379. IANBD-labeled cardiac RTF, Ca2+ fluorescence. inhibition, % at 7.15 µM. hit rate 0.12% among 340,000;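 active = inhibition above the mean inhibition of all tested compounds plus 3 SD, cut at about 17% in these data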;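 also: assay run at fixed EC70 calcium of 1.6 mM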
CRFR2-BP antag: CRF-BP/CRF-R2 complex antagonism | HEK293 CRF-R2/CRF-BP, CRF-induced calcium fluorescence | inhibition, % at 11.8 µM | hit rate 0.59% among 350,000;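 active = inhibition of the ligand-induced calcium signal above about 50% at the single tested concentration, limit read from the data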
TMEM16A reconf: reconfirmed blocker of mouse TMEM16A calcium-activated chloride channel | shares compounds with TMEM16A inh | HEK293 TMEM16A/YFP-H148Q, iodide quench fluorescence; ionomycin added to raise cell calcium | inhibition, % at 10 µM | hit rate 39% among 2,300;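 active = mean duplicate percent inhibition, scaled so buffer wells are 0 and the reference blocker 100, over three buffer SD above buffer mean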
TMEM16A Ca cntr: counter-screen for TMEM16A inhibitors: effect on calcium mobilization; calcium response (% of ionomycin), % at 10 µM; hit rate 2% among 2,300; TMEM16A/YFP HEK293, Fluo4 calcium mobilization; shares compounds with TMEM16A inh; AID 652231;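 active = duplicate-averaged calcium signal over 20% of the ionomycin maximum, relative to buffer baseline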;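 also: each well's signal is peak minus trough fluorescence divided by its pre-addition baseline; 0% = buffer wells and 100% = ionomycin wells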
Parental YFP cnt: counter-screen for TMEM16A inhibitors: effect in parental YFP-HEK293 cells. iodide YFP quench, ionomycin. 2,300 tested, under 10 active. shares compounds with TMEM16A inh. YFP ratio F(max-min)/F0 at 10 µM;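 active = yellow fluorescent protein signal ratio exceeding the buffer control mean by over 5 SD of those controls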;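 also: ratio is mean of duplicate wells from kinetic YFP trace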
ClC-1 inh: rat ClC-1 inhibition, TMEM16A specificity screen | shares compounds with TMEM16A inh | CHO ClC-1-YFP, iodide influx fluorescence quench; iodide control reads 0, buffer control 100 | ratio percent, % at 10 µM | 2,300 tested, under 10 active | AID 652236;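 active = duplicate-mean ratio percent above the mean of iodide-only control wells, which defines zero, plus 5 of their SD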;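 also: higher percent means stronger block of ClC-1 iodide influx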
Target sequence (P35524 whole entry, looked up): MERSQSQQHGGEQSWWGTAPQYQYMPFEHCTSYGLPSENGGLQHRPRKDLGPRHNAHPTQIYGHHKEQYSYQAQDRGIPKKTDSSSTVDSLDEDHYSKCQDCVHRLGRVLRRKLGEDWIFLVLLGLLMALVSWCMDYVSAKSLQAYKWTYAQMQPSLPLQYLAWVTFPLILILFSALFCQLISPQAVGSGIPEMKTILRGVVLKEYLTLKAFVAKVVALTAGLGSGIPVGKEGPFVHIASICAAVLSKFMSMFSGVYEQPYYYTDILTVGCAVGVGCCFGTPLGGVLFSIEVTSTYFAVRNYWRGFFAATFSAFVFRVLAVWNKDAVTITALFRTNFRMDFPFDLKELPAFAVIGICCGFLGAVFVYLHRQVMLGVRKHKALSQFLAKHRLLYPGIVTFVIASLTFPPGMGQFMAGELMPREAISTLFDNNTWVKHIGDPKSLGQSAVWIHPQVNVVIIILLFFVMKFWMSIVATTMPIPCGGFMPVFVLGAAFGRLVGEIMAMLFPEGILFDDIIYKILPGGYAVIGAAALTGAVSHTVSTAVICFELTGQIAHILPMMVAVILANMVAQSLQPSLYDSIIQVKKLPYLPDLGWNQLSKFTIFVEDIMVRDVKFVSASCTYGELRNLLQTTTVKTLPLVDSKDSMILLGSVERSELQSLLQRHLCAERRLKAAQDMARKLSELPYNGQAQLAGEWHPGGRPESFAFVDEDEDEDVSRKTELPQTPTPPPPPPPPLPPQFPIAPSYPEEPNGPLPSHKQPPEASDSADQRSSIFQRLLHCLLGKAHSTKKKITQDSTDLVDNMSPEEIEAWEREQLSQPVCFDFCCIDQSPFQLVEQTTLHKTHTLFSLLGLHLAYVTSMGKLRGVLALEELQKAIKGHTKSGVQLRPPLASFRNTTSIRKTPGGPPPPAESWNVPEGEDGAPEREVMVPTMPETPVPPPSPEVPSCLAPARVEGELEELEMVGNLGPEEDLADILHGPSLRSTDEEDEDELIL
The depositor's hits bear a star; i = inactive; nt = no result given.

SMILES	cardiac RTF act	CRFBP-R2 agonist	TMEM16A inh	ANO1 activ	Cardiac RTF inh	CRFR2-BP antag	TMEM16A reconf	TMEM16A Ca cntr	Parental YFP cnt	ClC-1 inh
CCN(CC)C(=O)Cn1cc(C(=O)C(=O)Nc2ccc3c(c2)OCO3)c2ccccc21	nt	-2.0	nt	nt	nt	15.1	nt	nt	nt	nt
CC1CC(C)CN(C(=O)C(C)N(C)CC(=O)Nc2ccc(Cl)cc2)C1 (configuration not stated)	5.0	-0.2	i	i	-3.4	-25.3	nt	nt	nt	nt
N#CCc1ccc(NS(=O)(=O)c2ccc(C3CCCCC3)cc2)cc1	-5.4	2.1	25*	i	-1.2	-55.7	34.5%*	i	-0.914	-10.0
Cc1ccc(C)c(S(=O)(=O)N2CCN(C(=O)C3CCN(c4ncnc5sc(C)c(C)c45)CC3)CC2)c1	-6.8	0.6	i	i	-3.1	-4.2	nt	nt	nt	nt
CCOC(=O)/C=c1\s/c(=C\c2ccc3cc(OC)ccc3c2)c(=O)n1CC(=O)NCc1ccc2c(c1)OCO2	12.0	36.9	i	i	-3.2	-27.9	31.0%*	i	-0.977	17.0
CCOC(=O)c1sc(NC(=O)COC(=O)Cn2cnc3ccccc32)c(C(=O)OCC)c1C	-2.3	12.4	i	i	0.1	25.3	nt	nt	nt	nt
COc1ccccc1NS(=O)(=O)c1ccc(-c2cnc(C3CC3)o2)cc1	4.3	1.8	i	i	6.1	-11.2	nt	nt	nt	nt
C=CCn1c(=O)c(C(=O)Nc2cc(C)ccn2)c(O)c2ccccc21	4.8	3.1	i	i	-9.3	0.7	nt	nt	nt	nt
CCC1SC2=NC(C)=C(C(=O)OCC(C)C)C(/C=C/c3ccccc3OC)N2C1=O (configuration not stated)	-2.8	11.9	100*	i	-4.8	-5.2	i	i	-1.13	-15.5
CSc1nnc(SCC#N)s1	nt	6.5	i	i	nt	15.6	nt	nt	nt	nt
O=C(NNC(=O)c1ccccc1O)c1ccc(Cl)c(S(=O)(=O)N2CCCCC2)c1	-0.5	0.2	i	i	-10.5	0.0	nt	nt	nt	nt
CC1CCN(S(=O)(=O)c2ccc(S(=O)(=O)NCC(=O)C(C)(C)C)cc2)CC1	-8.4	0.0	i	i	0.3	17.9	nt	nt	nt	nt
COc1cc(Nc2nc3ccccc3n3nnnc23)cc(OC)c1OC	5.0	-4.4	i	i	-8.6	-13.9	i	i	-0.808	-4.0
Cc1csc(SCC(=O)Nc2ccc(Cl)cn2)n1	-2.6	-3.7	i	i	-3.9	15.8	nt	nt	nt	nt
CC(C)Cc1csc(NC(=O)c2ccc(Cl)cc2)c1C(=O)O	1.6	27.3	25*	i	-1.4	94.9*	39.0%*	i	-0.808	-5.0
CCC(C)(C)C1CCc2[nH]nc(C(=O)NCCNC(=O)OC(C)(C)C)c2C1 (configuration not stated)	-6.5	-3.1	i	i	4.4	-13.1	nt	nt	nt	nt
CC(=O)OCC(=O)C1(O)CCC2C3CC(C)C4=CC(=O)C=CC4(C)C3(F)C(O)CC21C (configuration not stated)	-5.6	1.7	nt	i	-1.6	-11.6	nt	nt	nt	nt
CCCOc1ccc(Cn2cnc3ccccc32)cc1	-5.5	-1.2	25*	i	5.1	12.6	17.0%*	i	-1.04	-10.0
Cn1c(Cc2ccccc2)nnc1SCC(=O)NC1CCCC1	-1.7	2.1	100*	i	-8.4	5.0	i	i	-1.12	-14.5
COc1cccc(OC)c1CNC(=O)C1CCC(=O)N(CC2CCCCC2)C1 (configuration not stated)	-7.4	-0.1	i	i	-4.6	-12.8	nt	nt	nt	nt
COc1ccc(N2CCN(C(=O)c3ccc(C)c(Cl)c3)CC2)cc1	2.1	0.3	25*	i	-1.3	-9.0	i	i	-1.03	0.5
N#CC1(Cc2ccccc2Cl)c2ccccc2C=CN1C(=O)c1ccccc1 (configuration not stated)	-2.0	-0.1	25*	i	-0.2	-14.7	i	i	-1.17	-9.0
Cc1nc(-c2c(-c3ccc(O)cc3O)noc2C(F)(F)F)cs1	-6.7	-1.8	100*	i	-2.9	20.0	i	i	-0.983	2.0
O=C(NCC(O)c1ccccc1)c1ccc(Cl)c(S(=O)(=O)N2CCCCC2)c1 (configuration not stated)	1.4	-0.6	25*	i	10.1	4.0	i	i	-0.875	-12.0
CC1=CC(C)C(C(=O)O)C(C(=O)O)C1 (configuration not stated)	4.7	0.4	100*	i	-2.1	11.1	i	i	-0.83	-5.0
SMILES	cardiac RTF act	CRFBP-R2 agonist	TMEM16A inh	ANO1 activ	Cardiac RTF inh	CRFR2-BP antag	TMEM16A reconf	TMEM16A Ca cntr	Parental YFP cnt	ClC-1 inh
CC(C)C(=O)c1cc2c(cc1NC(=O)c1ccccc1)OCCO2	31.0*	-2.1	100*	i	-4.4	-36.9	i	i	-1.28	-12.5
COc1ccc(C2(O)CCN(CC(=O)Nc3nc(-c4ccccc4)cs3)CC2)cc1	4.3	0.1	25*	i	-6.0	-5.7	35.5%*	i	-0.813	-29.0
COc1ccc(/C=N/NC(=O)CCc2c(C)n[nH]c2C)cc1O	-3.3	0.3	i	i	0.6	5.2	nt	nt	nt	nt
CC(=O)N(Cc1ccccc1)c1ncc2c(n1)c(=O)c(C#N)c1ccccn12	4.8	5.3	25*	i	-2.4	3.7	i	i	-0.911	-7.5
O=C(Nc1ccncc1)c1ccc(Cl)c(S(=O)(=O)N2CCCCC2)c1	-0.2	0.1	25*	i	-16.2	8.2	i	i	-1.03	-20.5
Oc1ccc(-c2nc3c4c(ncn3n2)-c2ccccc2CC42CCCC2)cc1	-7.3	1.4	i	i	-1.1	9.7	nt	nt	nt	nt
CCN(CC)C(=O)CSc1nnc2nnc3cc(OC)ccc3n12	nt	22.5	i	i	nt	-12.2	nt	nt	nt	nt
O=C(Cc1ccccc1)Nc1ccccc1C(=O)N1CCCCCC1	1.9	-1.4	i	i	-2.5	-8.8	nt	nt	nt	nt
C(=C\c1ccccc1)/CN1CCN(c2ncnc3c2oc2ccccc23)CC1	2.4	1.2	100*	i	-1.8	-26.7	33.5%*	i	-1.04	-21.5
